The values below come from PubChem BioAssay (NCI).

The panel holds about 79,000 compounds, 15% with a hit somewhere; the sample as a whole holds those more often. A number with no mark means an inactive call. Active and inactive are the calls of the source. Rule as the data show it: active = growth inhibition above about 70%; inactive = the rest.

One assay in a line: NCI Yeast Anticancer Drug Screen. Data for the cln2 rad14 strain (AID 165).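 Also: 0% = growth equal to vehicle treated cultures.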 To be noted: S. cerevisiae cln2 rad14 strain, at 50.0 µM, stronger effect = higher value. In short, it runs like this: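 Each compound was tested on cln2 rad14 yeast. Inhibition of growth was calculated against vehicle-exposed controls.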
`CC(C)(CCCOc1ccccc1)NC(=O)c1ccccc1`: the growth inhibition was 15.5%.
For the compound `CCCOC(=O)C(O)Cc1ccccc1` (stereo not given), the growth inhibition was -0.35%.
Still for that read-out and setting: in the case of `[O-][N+]1=CCCC1` it was -5.5%; in that of `Oc1c(Cl)cc(Cl)cc1C=Nc1cc(C(F)(F)F)ccc1N1CCc2ccccc2C1`, 14.4%.
For the compound `CSC(=S)Nc1nc2ccc(C)cc2s1`, the growth inhibition is -15%.
Consider `O=C1CSC(/C(=C\c2ccc(Cl)cc2)c2nc3ccccc3[nH]2)=N1`, for which the growth inhibition is 11.7%.
Same read-out and setting: in the case of `O=c1c2ccccc2c(=O)c2c1ccc1[nH]c3ccccc3sc12` it was -20.1%.
Same read-out and setting: in the case of `CCNC(=S)NNC(=O)c1ccc(N=NN(C)C)cc1` it was -13.4%.
Consider `CCOc1ccc2nc(NC(=O)C(=O)C(C(=O)c3ccccc3-c3ccccc3)C3OC(=O)c4ccccc43)sc2c1` (stereo not given), for which the growth inhibition was 23.1%.
For `Cc1cccc(C)c1NC(=O)C(=O)CC(=O)/C=C/c1ccccc1`, the growth inhibition is 3.05%.
The same measure, in the same setting: the result for `COc1ccc(C(=O)O[C@H]2[C@@H]3C=CO[C@@H](OC4OC(CO)C(O)C(O)C4O)[C@@H]3[C@@]3(CO)O[C@@H]23)cc1O` (stereo not given in full) reads 11.7%; that for `COc1ccc2[nH]c(Br)c(CCNC(C)=O)c2c1`, 1.9%; that for `O=C(Nc1ccccc1)Oc1ccccc1C1CCCCC1`, 16.8%.
As to `O=C(Nc1cccc(O)c1)c1ccc([N+](=O)[O-])cc1`, the growth inhibition is -15.3%.
Still for that read-out and setting: the result for `C/C(N=NC(=S)N1CCCCC1)=C1\C=CC=CN1O` reads 97.8% (active); that for `CCOC(=O)C(Cc1ccc(O)cc1)NC(=O)c1cc2c(cn1)[nH]c1ccccc12` (stereo not given), -19.8%; that for `CC/C(=C\c1ccccc1OC)c1ccncc1`, 12.2%.
For the compound `CN(C)Cc1cc(C(C)(C)CC(C)(C)C)cc(Br)c1O`, the growth inhibition was 28.8%.
`CC(=O)Nc1cccnc1`: the growth inhibition was -21.1%.
The same measure, in the same setting: in the case of `CCOC(=O)NC(=O)c1cn(CCN2CCN(C(=O)CCCCCCCCCCNc3ncnc4nc[nH]c34)CC2)c(=O)[nH]c1=O` it was -25.6%; in that of `COCCOCOCCCC#C[Si](C)(C)C`, -1.2%; in that of `O=C1/C(=C/c2ccccc2)CN(C(=O)OCC(Cl)(Cl)Cl)C/C1=C\c1ccccc1`, 4.9%.
The same measure, in the same setting: in the case of `N#Cc1ccccc1OCCCCOc1ccccc1C#N` it was 14.2%.
Take `O=[N+]([O-])c1ccc(C2ON2c2ccccc2)cc1` (stereo not given) (tested in a mixture with another compound): the growth inhibition is -9.7%.
As to `CNC(=O)NS(=O)(=O)c1cccc([N+](=O)[O-])c1`, the growth inhibition was 1.9%.
Consider `NC(Cc1ccc(O)c(O)c1)P(=O)(O)O` (stereo not given), for which the growth inhibition was -5.75%.
The same measure, in the same setting: the result for `CN(CCCCl)Cc1ccccc1` reads 1.35%; that for `COC(=O)C1CCC(=O)C(Sc2ccccc2)C1` (stereo not given), 6%.
The same measure, in the same setting: the result for `O=c1c2cc(S(=O)(=O)Nc3ccc(Cl)cc3Cl)ccc2ncn1NS(=O)(=O)c1cccc2ccccc12` reads 18.8%.
The same measure, in the same setting: in the case of `CC(=O)OC(C[N+]1(C)CCCCCC1)C[N+]1(C)CCCCCC1` it was -27.6%.
For the compound `Nc1nc(N)c2nc(-c3ccc(N(CCO)CCO)cc3)c(N)nc2n1`, the growth inhibition was -34.9%.
As to `Cc1ccc2c(c1)SC(c1cc3c(cc1Br)OCO3)S2` (stereo not given), the growth inhibition was 34.9%.
For `O=C(Nc1cc(Cl)ccc1Cl)Oc1c(Cl)cc(Cl)c(Cl)c1[N+](=O)[O-]`, the growth inhibition is -33.8%.
On the same count and under the same terms, in the case of `CSC(=NCCCCN=C(NS(=O)(=O)c1ccc(Cl)cc1)SC)NS(=O)(=O)c1ccc(Cl)cc1` it was 13.9%.
Turning to `CSC(C1c2ccccc2N(C)C2=NC(=O)N(C)C(=O)C21Cl)S(=O)(=O)c1ccc(C)cc1` (stereo not given), the growth inhibition was 35.7%.
`CCC(C(O)C(C)C)[N+](=O)[O-]` (stereo not given): the growth inhibition is -6.5%.
The same measure, in the same setting: in the case of `COc1ccc(C(Cc2cc(OC)c(OC)cc2Br)NC=O)cc1OC` (stereo not given) it was -3.15%; in that of `CCOC(=O)CCc1ccc(NC(=O)/C=C/c2ccc([N+](=O)[O-])o2)cc1`, 53.8%.
Same read-out and setting: the result for `O=C1CSC(/C(=C/c2ccccc2)c2nc3ccccc3[nH]2)=N1` reads 16.2%; that for `CC1(C(=O)O)CCCC1C(CCC(=O)O)C(=O)O` (stereo not given), -19.6%.

A short description of another assay: NCI Yeast Anticancer Drug Screen. Data for the bub3 strain (AID 167). To be noted: S. cerevisiae bub3 mutant strain, at 50.0 µM, stronger effect = higher value. The gist of the method: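 Yeast carrying a defined mutation is treated with each compound, and growth is compared with that of vehicle-exposed cells to give inhibition.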
`CC(C)(CCCOc1ccccc1)NC(=O)c1ccccc1`: the growth inhibition was 15.3%.
Same read-out and setting: the result for `CCCOC(=O)C(O)Cc1ccccc1` (stereo not given) reads -11.1%; that for `[O-][N+]1=CCCC1`, -0.2%.
Same read-out and setting: in the case of `Oc1c(Cl)cc(Cl)cc1C=Nc1cc(C(F)(F)F)ccc1N1CCc2ccccc2C1` it was 42.8%; in that of `CSC(=S)Nc1nc2ccc(C)cc2s1`, 11.3%; in that of `O=C1CSC(/C(=C\c2ccc(Cl)cc2)c2nc3ccccc3[nH]2)=N1`, 12.2%.
Still for that read-out and setting: in the case of `O=c1c2ccccc2c(=O)c2c1ccc1[nH]c3ccccc3sc12` it was 6.2%; in that of `CCNC(=S)NNC(=O)c1ccc(N=NN(C)C)cc1`, 14.8%.
For `CCOc1ccc2nc(NC(=O)C(=O)C(C(=O)c3ccccc3-c3ccccc3)C3OC(=O)c4ccccc43)sc2c1` (stereo not given), the growth inhibition is -32.1%.
On the same count and under the same terms, the result for `Cc1cccc(C)c1NC(=O)C(=O)CC(=O)/C=C/c1ccccc1` reads -23.1%; that for `COc1ccc(C(=O)O[C@H]2[C@@H]3C=CO[C@@H](OC4OC(CO)C(O)C(O)C4O)[C@@H]3[C@@]3(CO)O[C@@H]23)cc1O` (stereo not given in full), 34.3%.
Turning to `COc1ccc2[nH]c(Br)c(CCNC(C)=O)c2c1`, the growth inhibition is -4.55%.
Still for that read-out and setting: in the case of `O=C(Nc1ccccc1)Oc1ccccc1C1CCCCC1` it was -18.9%; in that of `O=C(Nc1cccc(O)c1)c1ccc([N+](=O)[O-])cc1`, 19.7%.
Still for that read-out and setting: in the case of `C/C(N=NC(=S)N1CCCCC1)=C1\C=CC=CN1O` it was 43.2%; in that of `CCOC(=O)C(Cc1ccc(O)cc1)NC(=O)c1cc2c(cn1)[nH]c1ccccc12` (stereo not given), -1%.
Turning to `CC/C(=C\c1ccccc1OC)c1ccncc1`, the growth inhibition is 36.6%.
On to `CN(C)Cc1cc(C(C)(C)CC(C)(C)C)cc(Br)c1O`, for which the growth inhibition is 39.7%.
Still for that read-out and setting: in the case of `CC(=O)Nc1cccnc1` it was -19.9%.
On to `CCOC(=O)NC(=O)c1cn(CCN2CCN(C(=O)CCCCCCCCCCNc3ncnc4nc[nH]c34)CC2)c(=O)[nH]c1=O`, for which the growth inhibition is 0.05%.
The same measure, in the same setting: in the case of `COCCOCOCCCC#C[Si](C)(C)C` it was -4%; in that of `O=C1/C(=C/c2ccccc2)CN(C(=O)OCC(Cl)(Cl)Cl)C/C1=C\c1ccccc1`, -11%.
On to `N#Cc1ccccc1OCCCCOc1ccccc1C#N`, for which the growth inhibition was 18.7%.
The same measure, in the same setting: in the case of `O=[N+]([O-])c1ccc(C2ON2c2ccccc2)cc1` (stereo not given) (tested in a mixture with another compound) it was -7.4%; in that of `CNC(=O)NS(=O)(=O)c1cccc([N+](=O)[O-])c1`, -21.6%; in that of `NC(Cc1ccc(O)c(O)c1)P(=O)(O)O` (stereo not given), -0.1%.
The same measure, in the same setting: in the case of `CN(CCCCl)Cc1ccccc1` it was -14.3%; in that of `COC(=O)C1CCC(=O)C(Sc2ccccc2)C1` (stereo not given), 32.1%; in that of `O=c1c2cc(S(=O)(=O)Nc3ccc(Cl)cc3Cl)ccc2ncn1NS(=O)(=O)c1cccc2ccccc12`, 8.85%.
Regarding `CC(=O)OC(C[N+]1(C)CCCCCC1)C[N+]1(C)CCCCCC1`, the growth inhibition was 7.95%.
In the case of `Nc1nc(N)c2nc(-c3ccc(N(CCO)CCO)cc3)c(N)nc2n1`, the growth inhibition was 3.15%.
Same read-out and setting: in the case of `Cc1ccc2c(c1)SC(c1cc3c(cc1Br)OCO3)S2` (stereo not given) it was 32.5%.
Same read-out and setting: in the case of `O=C(Nc1cc(Cl)ccc1Cl)Oc1c(Cl)cc(Cl)c(Cl)c1[N+](=O)[O-]` it was -0.55%; in that of `CSC(=NCCCCN=C(NS(=O)(=O)c1ccc(Cl)cc1)SC)NS(=O)(=O)c1ccc(Cl)cc1`, -8.8%.
As for `CSC(C1c2ccccc2N(C)C2=NC(=O)N(C)C(=O)C21Cl)S(=O)(=O)c1ccc(C)cc1` (stereo not given), the growth inhibition was 45.4%.
With `CCC(C(O)C(C)C)[N+](=O)[O-]` (stereo not given), the growth inhibition was 0.05%.
Same read-out and setting: in the case of `COc1ccc(C(Cc2cc(OC)c(OC)cc2Br)NC=O)cc1OC` (stereo not given) it was 5%; in that of `CCOC(=O)CCc1ccc(NC(=O)/C=C/c2ccc([N+](=O)[O-])o2)cc1`, 34.8%.
As to `O=C1CSC(/C(=C/c2ccccc2)c2nc3ccccc3[nH]2)=N1`, the growth inhibition was -1.6%.
The same measure, in the same setting: the result for `CC1(C(=O)O)CCCC1C(CCC(=O)O)C(=O)O` (stereo not given) reads -6.9%.
